Data taken from the supplement of paper PMC6555819.

How the values were obtained:
Test in all cases: PBM binding z-score (relative to random genomic background probes); higher = stronger binding; sequences stand for … in GC…GCGATTGACAGCGTAGAATGAAGG
[1] = test system: FXR:RXRa (NR concentration 270 nM, RXRa partner concentration 90 nM)
Procedure, shortened: (§1)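 On custom Agilent 4×180K arrays, double-stranded probes with 34-nt variable regions carried direct-repeat seeds, single-nucleotide variants, half-site ablations or random human genomic background. Ligand-free nuclear receptor dimers were applied for 1 h, and binding was read with antibodies against each partner (one per run). Binding z-scores come from regression-normalized fluorescence, with the random background probes as reference.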

[2] = test system: LXRa:RXRa (NR concentration 270 nM, RXRa partner concentration 90 nM)
Procedure, shortened: as §1

[3] = test system: LXRa homodimer (NR concentration 270 nM)
Procedure, shortened: as §1

[4] = test system: LXRb:RXRa (NR concentration 270 nM, RXRa partner concentration 90 nM)
Procedure, shortened: as §1

[5] = test system: LXRb homodimer (NR concentration 270 nM)
Procedure, shortened: as §1

[6] = test system: PPARa:RXRa (NR concentration 270 nM, RXRa partner concentration 90 nM)
Procedure, shortened: as §1

[7] = test system: PPARg:RXRa (NR concentration 180 nM, RXRa partner concentration 90 nM)
Procedure, shortened: as §1

[8] = test system: PPARg:RXRa 270nM:90nM, anti-RXR (NR concentration 270 nM, RXRa partner concentration 90 nM)
Procedure, shortened: as §1

[9] = test system: PPARg:RXRa 30nM:10nM, anti-RXR (NR concentration 30 nM, RXRa partner concentration 10 nM)
Procedure, shortened: as §1

[10] = test system: PPARg:RXRa 90nM:30nM, anti-RXR (NR concentration 90 nM, RXRa partner concentration 30 nM)
Procedure, shortened: as §1

[11] = test system: PPARg:RXRa DBDmut IVT, anti-RXR (DBD mutation: RXRa K156A/R161A, NR concentration 270 nM, RXRa partner concentration 90 nM)
Procedure, shortened: as §1

[12] = test system: PPARg:RXRa IVT, anti-PPARg (NR concentration 270 nM, RXRa partner concentration 90 nM)
Procedure, shortened: as §1

[13] = test system: PPARg DBDmut:RXRa IVT, anti-PPARg (DBD mutation: PPARg1 K132A/R137A, NR concentration 270 nM, RXRa partner concentration 90 nM)
Procedure, shortened: as §1

[14] = test system: PPARg DBDmut IVT, anti-PPARg (DBD mutation: PPARg1 K132A/R137A, NR concentration 270 nM)
Procedure, shortened: as §1

[15] = test system: PPARg homodimer (NR concentration 180 nM)
Procedure, shortened: as §1

[16] = test system: PXR:RXRa (NR concentration 270 nM, RXRa partner concentration 90 nM)
Procedure, shortened: as §1

[17] = test system: PXR homodimer (NR concentration 270 nM)
Procedure, shortened: as §1

[18] = test system: RARa:RXR (NR concentration 270 nM, RXRa partner concentration 90 nM)
Procedure, shortened: as §1

[19] = test system: RARa homodimer (NR concentration 270 nM)
Procedure, shortened: as §1

[20] = test system: RARb:RXRa (NR concentration 270 nM, RXRa partner concentration 90 nM)
Procedure, shortened: as §1

Sequence	PBM binding z-score [1]	PBM binding z-score [2]	PBM binding z-score [3]	PBM binding z-score [4]	PBM binding z-score [5]	PBM binding z-score [6]	PBM binding z-score [7]	PBM binding z-score [8]	PBM binding z-score [9]	PBM binding z-score [10]	PBM binding z-score [11]	PBM binding z-score [12]	PBM binding z-score [13]	PBM binding z-score [14]	PBM binding z-score [15]	PBM binding z-score [16]	PBM binding z-score [17]	PBM binding z-score [18]	PBM binding z-score [19]	PBM binding z-score [20]
TCTCGGATGACACGAAAGGTCAGAGCTCGACATC	2.84	3.68	2.02	3.4	0.368	3.8	1.38	2.75	2.83	2.72	1.88	1.33	0.619	1.03	3.4	3.7	0.17	4.37	1.07	3.68
GCTGCTAGGTCAACTGAAGGTCAGCTAAAGCTCG	5.14	4.92	4.01	3.69	0.218	4.26	3.73	4.61	1.03	3.19	5	4.47	-0.0557	-1.06	5.87	4.62	0.437	6.6	2.11	4.98
CGAACTAGGTAAAGGACAGTGAATCTCCGCACGC	-0.281	-0.379	-0.301	-0.788	-0.59	1.32	1.51	1.3	-0.0812	0.891	5.6	4.4	0.46	-0.605	0.363	-0.407	-0.167	-0.453	-0.188	1.21
CCTAGCAGGCGAGGGTCACTCAAGCATTTCGCTT	1.72	1.44	-0.428	1.56	-1.08	2.63	0.461	1.58	-0.298	1.34	0.277	0.13	-1.61	-1.34	0.73	1.63	-0.241	2.62	-0.425	2.29
ATCGAAAGGTCGACGAGGAGAGTATACACCGTTT	3.22	3.26	-0.0644	2.71	0.517	4.05	2.55	2.76	1.4	1.8	0.291	1.39	1.26	0.739	1.33	2.4	0.432	3.03	0.544	3.66
CCTTCTGGGCCATTCAGAGGTCATTGATCATATG	2.86	4.26	6.84	3.99	0.742	4.02	1.85	2.79	0.927	2.05	4.48	3.89	-0.117	0.751	2.03	4.77	2.46	4.25	0.112	3.25
CCTTACGGGTAACTCCAGGTTATAGCATCGGAGT	0.565	7.03	3.25	4.13	0.0113	0.572	0.317	0.049	-0.487	-0.0126	0.404	0.565	0.241	-0.665	0.705	0.705	0.14	0.64	0.018	0.315
